Reference: PubChem BioAssay (NCI)
Compounds without any hit were thinned out: in the full panel of roughly 83,000, 20% have a hit.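 Testing used 96-well plates and a 48-hour single-concentration exposure. Example: -40 means 40% of the starting cells died.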 Unmarked numbers belong to inactive results. Calls of active or inactive are those of the source.

What follows are molecules tested on NCI/ADR-RES ovarian (assay: NCI-60 one-dose screen, 48 h (100 = growth as untreated, 0 = no growth, -100 = all killed)). Conditions: 10 µM unless noted.
Description: Growth inhibition of the NCI/ADR-RES human […] tumor cell line is measured as a screen for anti-cancer activity. Cells are grown in 96 well plates and exposed to the test compound for 48 hours. Compounds are tested at a single concentration, which is 10^-5 M for most compounds. The reported endpoint is percent growth (GI% or GIPRCNT), where numbers from 0 - 100% represent growth inhibition, and numbers from -100% - 0 represent cell death. For example, a value of 40 represents 60% growth inhibition. A value of 0 means no net growth occurred over the course of the experiment. A value of -40 indicates 40% of cells at the beginning of the experiment died by the end of the experiment. A value of -100 means all cells are dead at the end of the experiment.
NCI-60 Human Tumor Cell Lines Screen was performed using the standard one-dose NCI protocol, which is described in more detail at https://dtp.cancer.gov/discovery_development/nci-60/default.htm.
Compounds with GIPRCNT values below 10 were considered active. Activity score was based on GIPRCNT using the following formula: […]
Score is 0 for GIPRCNT values of 100 or above, 50 for GIPRCNT values of 0, and 100 for GIPRCNT values of -100.

Structure (SMILES)	growth
COc1c(O)c2c3c(c1OC)-c1ccccc1CC3N(S(=O)(=O)c1ccc(C)cc1)CC2 (stereo not given)	40%
CCC(C)[C@H]1O[C@]2(CC[C@@H]1C)C[C@@H]1C[C@@H](C/C=C(\C)[C@@H](OC3C[C@H](OC)C(O[C@H]4C[C@H](OC)[C@@H](O)[C@H](C)O4)[C@H](C)O3)[C@@H](C)/C=C/C=C3\CO[C@@H]4[C@H](O)C(C)=C[C@@H](C(=O)O1)[C@]34O)O2 (stereo not given in full)	7.07% (active)
O=c1c2cc(F)ccc2oc2c(NCCNCCO)nc3ccccc3c12	48.9%
COc1cccc(C2C3=C(COC3=O)N(CCO)c3cc4c(cc32)CCC4)c1 (stereo not given)	-43.2% (active)
CC(C)(C)CC(C)(C)N(CSc1ccc(Cl)cc1)CSc1ccc(Cl)cc1	45.6%
COc1cc(OCc2cccc(-c3ccc(C(O)c4nccs4)cc3)c2C)cc(OC)c1C=O (stereo not given)	58.1%
COc1cc(C(=O)N(C(C)C)C2CCCCC2)cc(OC)c1OC	96.1%
Brc1ccccc1Nc1ccc2nnc(-c3ccncc3)n2n1	99.8%
Cc1c(NCC(=O)Nc2nc3ccccc3[nH]2)c(=O)n(-c2ccccc2)n1C	101%
Oc1ccc2ccccc2c1C1NN=C(c2ccccc2)S1 (stereo not given)	19.5%
CN1CCN(CCCn2c3c(sc4ncccc43)c(=O)n3nnc(-c4ccccc4)c23)CC1	-28.4% (active)
O=c1oc2ccccc2cc1-c1csc(N=Nc2c(O)[nH]c3ccc(Br)cc23)n1	103%
COc1ccc(-n2c(SCc3cc(OC)c(OC)c(OC)c3)nc3ccc(C)cc3c2=O)c(OC)c1	1.42% (active)
CC1(C)N=C(N)N=C(N)N1c1cccc(OCCOc2cccc([N+](=O)[O-])c2)c1	107%
Cc1ccc2c(c1)c(Sc1ccc(C(=O)NO)cc1)c1n2CN(C)CC1	53.1%
O=C1c2ccccc2-c2nnc(-c3ccc(Br)cc3)cc21	9.3% (active)
COC(=O)c1c2c(c(C)[n+]([O-])c1C)C(=O)C=C(NCc1ccc(F)c(Cl)c1)C2=O	-18.6% (active)
COc1cc(C2=NN(c3ccc(S(N)(=O)=O)cc3)C(c3ccc(Cl)cc3)C2)cc(OC)c1OC (stereo not given)	37.5%
C=CC(=O)N1CC2(CCC(n3nc(-c4ccc(Oc5ccccc5)cc4)c4c(N)ncnc43)CC2)C1	-9.16% (active)
COc1nc2c(cc1S(=O)(=O)c1ccccc1)CCc1c-2cnn1-c1cccc(Cl)c1	89.7%

Structure (SMILES)	growth
C=C[C@H]1C[C@@H]2C[C@@H]3[C@H]4C/C=C\C(=O)NCCCC5NC(=O)C(=C(O)/C=C/[C@@H]4CC(=O)[C@H]3[C@@H]2[C@H]1C)C5=O (stereo not given in full)	-73.4% (active)
O=C(O)c1ccccc1Oc1cc(-c2ccco2)nc(OCCBr)n1	105%
Cc1nc2cc(Nc3nc(NCCN)nc(Nc4ccc(F)cc4)n3)ccc2n1Cc1ccccc1	103%
Nc1nc2c(s1)CCc1c-2c(Br)n(Cc2ccccc2)c1Br	89.7%
O=c1nc(NO)[nH]c(=O)n1Cc1ccc(F)cc1	107%
C(=C\c1ccccc1)/CN1CCN(C(c2ccccc2)c2ccccc2)CC1	81.7%
C1CCC([PH+](C2CCCCC2)C2CCCCC2[PH+](C2CCCCC2)C2CCCCC2)CC1.O=C(C1[CH-]CCCC1)C1CCCC[N-]1.[Au] (stereo not given)	17.2%
CSc1ccc(OC(C)=O)cc1C	103%
Cc1ccc(S(=O)(=O)N2CCc3ccc(O)c4c3C2Cc2ccc3c(c2-4)OCO3)cc1 (stereo not given)	9.54% (active)
c1ccc(-c2n(Cc3ccc4ccccc4n3)c3ccccc3[n+]2Cc2ccc3ccccc3n2)cc1	73.4%
O=c1oc2ccccc2cc1-c1csc(N=Nc2c(O)[nH]c3ccc(Cl)cc23)n1	105%
CCCCCCCCCCCC(=O)[O][Sn]([CH2]CCC)([CH2]CCC)[CH2]CCC	-80.5% (active)
COc1ccc(S(=O)(=O)ON=C2C=C(C)C(=O)C(C)=C2)cc1	98.5%
N#Cc1c(-c2cccc(F)c2)cc(-c2ccc(Br)s2)[nH]c1=O	44.7%
COC(=O)C1C2CC3c4[nH]c5cc(OC)ccc5c4CCN3CC2CC(OC2CCCCO2)C1OC (stereo not given)	95.4%
COc1cccc(C2CC(=O)Nc3cc4c(cc32)CCC4)c1OC (stereo not given)	42.1%
COc1ccc(/C=C(\C#N)c2cc3ccccc3n2C)cc1	8.82% (active)
CC(=O)Nc1ccc(S(=O)(=O)N/N=C\c2ccc(Cl)c(Cl)c2)cc1	103%
COc1ccc(/C=C2\Oc3cc(C)c(Cl)cc3C2=O)cc1OC	107%
Cc1ccccc1-n1nnc(C(=O)Nc2nc(-c3ccccc3)c(-c3ccccc3)s2)c1C	84.3% [50 µM]
